Results published in the supplement of paper PMC6609913.
Where a name gives a salt, the structure may show the parent alone. ± gives the standard deviation of the averaged measurements. Whole data set: some 1,300 compounds, median “normalised cell viability” near 1, cut for the lowest 2% near 0.14. The list comes from a sample in which the lowest values are over-represented; it also holds similar structures and randomly drawn compounds.

Tested on: V-C8 (BRCA2-deficient hamster cells)
Experiment: normalised cell viability (fraction of plate median); higher = more viable cells (less toxic)
Conditions: 5 µM
Outline: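 Cell viability was measured with a resazurin assay, normalised to the plate median (modified robust per cent of sample) and averaged over triplicate wells. Hamster V-C8 cells lacking BRCA2 and V-C8 cells with BRCA2 restored were seeded in 96-well plates. After 24 h, library drugs from 10 mM DMSO stocks were added at a final 5 μM in 100 μl medium and left for 3 days (screen 1) or 6 days (screen 2), with solvent-only wells alongside.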

## O=C1CN(/N=C/c2ccc([N+](=O)[O-])o2)C(=O)N1 [Nitrofurantoin]
Treatment time: 3 days
  normalised cell viability: 0.937 ± 0.025
Treatment time: 6 days
  normalised cell viability: 1.15 ± 0.29

## COc1cc2nc(N(C)CCCNC(=O)C3CCCO3)nc(N)c2cc1OC (stereo not given) [Alfuzosin hydrochloride]
Treatment time: 3 days
  normalised cell viability: 0.987 ± 0.056
Treatment time: 6 days
  normalised cell viability: 1.08 ± 0.08

## CN1CCN(C(c2ccccc2)c2ccc(Cl)cc2)CC1 (stereo not given) [Chlorcyclizine hydrochloride]
Treatment time: 3 days
  normalised cell viability: 0.947 ± 0.019
Treatment time: 6 days
  normalised cell viability: 0.979 ± 0.073

## Nc1ccn([C@@H]2O[C@H](CO)[C@@H](O)[C@@H]2O)c(=O)n1 [Cytarabine]
Treatment time: 3 days
  normalised cell viability: 0.206 ± 0.0091
Treatment time: 6 days
  normalised cell viability: 0.196 ± 0.022

## Clc1ccc(CO/N=C(\Cn2ccnc2)c2ccc(Cl)cc2Cl)c(Cl)c1 [Oxiconazole Nitrate]
Treatment time: 3 days
  normalised cell viability: 0.807 ± 0.043
Treatment time: 6 days
  normalised cell viability: 0.898 ± 0.043

## CC(C)NCC(O)COc1ccc(CCOCC2CC2)cc1 (stereo not given) [Betaxolol hydrochloride]
Treatment time: 3 days
  normalised cell viability: 0.1577 ± 0.00096
Treatment time: 6 days
  normalised cell viability: 0.136 ± 0.014

## Nc1ccn([C@H]2CC[C@@H](CO)O2)c(=O)n1 [Zalcitabine]
Treatment time: 3 days
  normalised cell viability: 1.02 ± 0.059
Treatment time: 6 days
  normalised cell viability: 1.04 ± 0.044

## C#CCN[C@@H]1CCc2ccccc21 [Rasagiline]
Treatment time: 3 days
  normalised cell viability: 1.08 ± 0.055
Treatment time: 6 days
  normalised cell viability: 1.06 ± 0.038

## CC(C)NCC(O)COc1ccc(COCCOC(C)C)cc1 (stereo not given) [Bisoprolol fumarate]
Treatment time: 3 days
  normalised cell viability: 1.04 ± 0.044
Treatment time: 6 days
  normalised cell viability: 1.16 ± 0.049

## Cc1cccc(N(C)C(=S)Oc2ccc3ccccc3c2)c1 [Tolnaftate]
Treatment time: 3 days
  normalised cell viability: 1 ± 0.041
Treatment time: 6 days
  normalised cell viability: 0.983 ± 0.02

## CN[C@@H]1[C@@H](O)[C@@H](O[C@@H]2[C@@H](O)[C@H](O[C@H]3OC(CN)=CC[C@H]3N)[C@@H](N)C[C@H]2N)OC[C@]1(C)O [Sisomicin sulfate]
Treatment time: 3 days
  normalised cell viability: 0.157 ± 0.0072
Treatment time: 6 days
  normalised cell viability: 0.145 ± 0.0056

## Nc1ccn([C@@H]2CS[C@H](CO)O2)c(=O)n1 [Lamivudine]
Treatment time: 3 days
  normalised cell viability: 0.147 ± 0.0082
Treatment time: 6 days
  normalised cell viability: 0.139 ± 0.012

## O=C(O)CCNC(=O)c1ccc(/N=N/c2ccc(O)c(C(=O)O)c2)cc1 [Balsalazide Sodium]
Treatment time: 3 days
  normalised cell viability: 0.973 ± 0.027
Treatment time: 6 days
  normalised cell viability: 0.953 ± 0.13

## c1ccc(CC2=NCCN2)cc1 [Tolazoline hydrochloride]
Treatment time: 3 days
  normalised cell viability: 1 ± 0.025
Treatment time: 6 days
  normalised cell viability: 0.98 ± 0.038

## CCC(C)(CN(C)C)OC(=O)c1ccccc1 (stereo not given) [Amyleine hydrochloride]
Treatment time: 3 days
  normalised cell viability: 1.074 ± 0.0072
Treatment time: 6 days
  normalised cell viability: 1.02 ± 0.036

## CC(C)(O)c1ccccc1CC[C@@H](SCC1(CC(=O)O)CC1)c1cccc(/C=C/c2ccc3ccc(Cl)cc3n2)c1 [Montelukast]
Treatment time: 3 days
  normalised cell viability: 1.09 ± 0.11
Treatment time: 6 days
  normalised cell viability: 1.1 ± 0.052

## C=CCOC(Cn1ccnc1)c1ccc(Cl)cc1Cl (stereo not given) [Enilconazole]
Treatment time: 3 days
  normalised cell viability: 0.93 ± 0.04
Treatment time: 6 days
  normalised cell viability: 0.943 ± 0.015

## COC(=O)CCc1ccc(OCC(O)CNC(C)C)cc1 (stereo not given) [Esmolol hydrochloride]
Treatment time: 3 days
  normalised cell viability: 1.04 ± 0.077
Treatment time: 6 days
  normalised cell viability: 0.939 ± 0.08

## Clc1ccc(C(Cn2ccnc2)OCc2csc3c(Cl)cccc23)c(Cl)c1 (stereo not given) [Sertaconazole nitrate]
Treatment time: 3 days
  normalised cell viability: 0.737 ± 0.18
Treatment time: 6 days
  normalised cell viability: 0.821 ± 0.12

## O=C1[C@H](CC[C@H](O)c2ccc(F)cc2)[C@@H](c2ccc(O)cc2)N1c1ccc(F)cc1 [Ezetimibe]
Treatment time: 3 days
  normalised cell viability: 1.02 ± 0.093
Treatment time: 6 days
  normalised cell viability: 1.03 ± 0.022
